In the library only some 1.7% were active in any assay of this set; here they are far more common.
Vc quorum ag-1 = inducers of Vibrio cholerae quorum light production without autoinducers, primary screen, BH1578 luxS cqsA deficient, single point. hit rate 0.16% among 350,000. AID 588436, 2011. V. cholerae BH1578 lux reporter, luminescence, 6 h. activation, % at 18.7 µM; in the data active means activation mostly above about 9.7%, no sharp cut-off
PfHsp40 rescue = rescue of yeast from PfHsp40 toxicity, primary screen, S. cerevisiae, ATP luminescence | S. cerevisiae expressing PfHsp40, growth rescue | growth rescue, % at 12.5 µM | hit rate 0.68% among 340,000; in the data active means growth rescue above about 28%, passing the limit was not always enough;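 further: yeast W303a lacking pdr1 and pdr3 grown in galactose medium; growth measured after three days at 30 °C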
MazEF act = activators of E. coli MazEF toxin-antitoxin RNase, primary screen, biochemical, fluorescence, uHTS; Endoribonuclease toxin MazF (Escherichia coli (strain K12)), P0AE70; FAM/BHQ RNA-DNA oligo cleavage fluorescence, 5 h; activation, % at 20 µM; hit rate 0.32% among 350,000; in the data active means activation above about 50%
Target sequence (P0AE70 whole entry, looked up): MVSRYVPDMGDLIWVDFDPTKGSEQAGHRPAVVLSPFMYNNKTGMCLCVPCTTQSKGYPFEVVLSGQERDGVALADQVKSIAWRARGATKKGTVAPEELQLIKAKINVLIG
SARS 3CLpro inh = SARS-CoV 3CLpro protease inhibitors, primary screen, biochemical, quenched FRET; AID 1706, 2009; recombinant SARS-CoV 3CLpro, quenched FRET peptide cleavage; Replicase polyprotein 1ab (Severe acute respiratory syndrome coronavirus), P0C6X7; inhibition, % at 6 µM; hit rate 0.14% among 290,000; in the data active means inhibition above about 12%
BJeLR viability = MLPCN primary cell-based screen for lethality selective to Ras in HRASV12 cells | inhibition, % (test concentration not listed) | AID 1554, 2009 | hit rate 0.17% among 300,000 | BJeLR (HRASV12) viability, CellTiter-Glo ATP luminescence, 48 h; in the data active means inhibition above about 50%
DUSP3 inh = VHR1 phosphatase inhibitors, primary screen, biochemical, absorbance, uHTS | Dual specificity protein phosphatase 3 (Homo sapiens), P51452 | recombinant VHR phosphatase, pNPP absorbance | inhibition, % at 13.3 µM | hit rate 0.52% among 290,000 | AID 1654, 2009; in the data active means inhibition above about 50%
Target sequence (P51452 whole entry, looked up): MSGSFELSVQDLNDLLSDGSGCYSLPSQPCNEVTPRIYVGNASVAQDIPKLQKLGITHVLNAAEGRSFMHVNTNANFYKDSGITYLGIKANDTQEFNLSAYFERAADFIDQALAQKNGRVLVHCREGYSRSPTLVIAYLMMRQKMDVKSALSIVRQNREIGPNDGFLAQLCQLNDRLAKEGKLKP
Vc quorum ag-2 = V. cholerae lux activation without autoinducers – BH1578 luxS cqsA deficient, cherry-pick, plate reader, dose response | shares compounds with Vc quorum ag-1 | V. cholerae BH1578 lux reporter, luminescence, 6 h | activation, % at 50 µM | 620 tested, under 10 active | AID 602243, 2012; call rule not given here
Starred values were filed as active, the others as inactive; i = inactive; ? = inconclusive; . = no result given.

SMILES	Vc quorum ag-1	PfHsp40 rescue	MazEF act	SARS 3CLpro inh	BJeLR viability	DUSP3 inh	Vc quorum ag-2
CC(=O)c1cccc(NC(=O)CSc2nc(=O)n(CCN3CCOCC3)c3c2CCCC3)c1	12.5	0.0	-0.4	.	-3.0	.	0.5
COc1cccc(NC(=O)C2CC(=O)OC23CCOC(C)(C)C3)c1 (configuration not stated)	18.1	2.3	0.4	-4.7	-0.1	18.9	0.4
O=C(NCc1ccccc1F)C(=O)NCC1CCCN1S(=O)(=O)c1ccccc1 (configuration not stated)	12.5	0.3	-9.2	.	1.4	.	1.0
COc1cccc(CC(=O)NC2CCCN(Cc3ccccc3F)C2)c1 (configuration not stated)	-1.0	-0.9	4.2	-4.5	-2.7	-3.2	.
COc1ccc2cnn(Cc3ccccc3)c(=O)c2c1OC	-0.6	-0.8	7.3	-6.7	2.5	11.6	.
Cc1cc(=O)oc(C)c1C(=O)NCC(C)C	-0.6	-1.6	0.3	-1.3	0.7	1.5	.
Cn1nc(N)c2c1N=P(N1CCOCC1)(N1CCOCC1)N=C2c1ccccc1	i	0.1	-4.2	-8.5	0.5	10.5	.
Cc1cc(C)cc(CC(=O)N2CCC2(C)C(=O)NS(=O)(=O)c2cccc(F)c2)c1 (configuration not stated)	-0.3	.	.	.	.	.	.
O=C(CCc1nc(-c2ccccc2)no1)N1CCCC1	312.7*	-0.5	0.0	-4.1	2.4	4.4	565.4
CC(C)CCN1CC(C(=O)N2CCN(c3ccc(F)cc3)CC2)CC1=O (configuration not stated)	16.7*	-1.6	4.8	-6.9	-8.7	13.2	0.2
CCS(=O)(=O)N1CCN(C(=O)CCC2CCCC2)CC1	27.8*	-0.4	7.2	-2.6	-8.6	-8.8	5.6
Cc1ccc(O)c(-c2cc(-c3cccc(F)c3)n[nH]2)c1	-0.3	?	-2.6	4.8	5.8	-3.8	.
Cc1ccc(N2C(=O)C(CN(C)C)C2c2ccccc2)cc1 (configuration not stated)	16.7*	-0.2	-3.4	2.6	15.1	20.2	2.1
O=C(O)c1ccc2c(c1)C(=O)/C(=C\c1ccco1)C2=O	-0.2	-0.5	-9.2	-1.3	2.3	22.3	.
CCc1ccc(N(C(=O)CNC(=O)c2ccco2)C(C(=O)NCC2CCCO2)c2ccccc2)cc1 (configuration not stated)	-0.8	0.2	12.6	-1.8	-2.7	22.5	.
c1cn2cc(CN3CCOCC3)nc2s1	12.5	-1.4	4.4	0.1	9.0	4.9	0.0
CSCC[C@H](NC(=O)OC(C)(C)C)C(=O)N1CCC(C(=O)NCC(=O)Nc2ccc(C)cc2)CC1	-0.4	-0.1	-5.5	-2.5	-3.0	-1.2	.
Cc1ccc(Oc2ccc(Cl)cc2NC(=O)c2cnccn2)cc1	16.7*	0.2	12.0	-1.4	0.0	0.3	0.1
COc1cc2c(cc1OC)C(c1ccc(C)cc1)NC(=O)C2 (configuration not stated)	99.6*	4.7	-2.0	-3.7	8.5	-10.7	0.7
Cn1nc(-c2ccc(OCC(=O)NCC3CCCO3)cc2)c2ccccc2c1=O (configuration not stated)	12.5	-0.1	4.9	-1.5	8.3	9.5	1.4
CC(C)Oc1ccc(C(=O)Nc2cc(S(=O)(=O)N3CCOCC3)ccc2N2CCOCC2)cc1	1.8	-0.1	2.0	.	.	.	-0.1
CCOC(=O)Nc1sc(C)c(C)c1C(N)=O	2.1	0.1	9.0	-2.2	9.7	-25.4	.
Cc1ccccc1NC(=O)Cc1nc(COC(=O)c2ccccn2)cs1	14.3	-0.9	4.9	.	1.9	.	0.0
CCCCCn1c(SCC(=O)OCC)nc2cc(C(=O)N3CCC(C(N)=O)CC3)ccc2c1=O	14.3	0.7	0.9	4.3	-1.3	25.0	0.0
COc1ccc(S(=O)(=O)N2CCCC(C(=O)NCc3ccncc3)C2)cc1 (configuration not stated)	32.1*	-0.3	4.2	6.9	-6.3	9.9	0.3

Source: PubChem BioAssay (several laboratories)
